Screens (PubChem BioAssay)
CHX counter: Cycloheximide Counterscreen for Small Molecule Inhibitors of Shiga Toxin; cell reporter, cycloheximide protein synthesis inhibition counterscreen; max response, %; 300,000 compounds, 12% hits; AID 2314, 2010; in the data active = max response mostly above about 13%, no sharp cut-off; inactive = mostly below about 14%; also: read at 38.3 µM for the half of the compounds with a filed dose; 0% is about no effect
SARS PLP yeast: qHTS of Yeast-based Assay for SARS-CoV PLP; S. cerevisiae expressing SARS-CoV PLpro, growth rescue; Potency, µM (doses to about 32.9 µM), inactives show at the highest dose activity, positive = growth rescue, most hits filed as activators; 330,000 compounds, 0.19% hits; AID 485353, 2010; calls by dose curve; also: potency is read from the fitted curve at half-maximal effect; 0% is about no effect; nearly all actives have a fitted effect of over 55% in size
Pf growth 48h: Primary qHTS for delayed death inhibitors of the malarial parasite plastid, 48 hour incubation; Potency, µM (top dose mostly 28.7 µM), for the others: top-dose activity change, negative = inhibition, actives largely listed as inhibitors; P. falciparum luciferase growth in erythrocytes, 48 h; 310,000 compounds, 5.9% hits; also: potency is read from the fitted curve at half-maximal effect; % is scaled to controls: 0 for no effect and ±100 for the full control effect
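Erythrocytes infected with P. falciparum carrying an integrated firefly luciferase reporter (2% hematocrit, 0.1% parasitemia final) were exposed to compounds in RPMI 1640 with 0.5% Albumax at 37 C, 5% CO2. Growth inhibition was scored as reduced luminescence.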
Pf growth 96h: Primary qHTS for delayed death inhibitors of the malarial parasite plastid, 96 hour incubation. P. falciparum luciferase reporter growth, 96 h. AID 504834, 2011. 320,000 compounds, 6.9% hits. Potency, µM (top dose mostly 28.7 µM), without a hit: at the highest dose activity change, negative = inhibition, most hits filed as inhibitors; also: potency is read from the fitted curve at half-maximal effect; % is scaled to controls: 0 for no effect and ±100 for the full control effect
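Infected RBCs, 2% Hct / 0.05% parasitemia final; luciferase-reporter P. falciparum; cpd 96 h, 37 C, 5% CO2; luciferase detection reagent; luminescence.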
AMA1-RON2 inh: qHTS for Inhibitors of AMA1-RON; Towards Development of Antimalarial Drug Lead: Primary Screen; Potency, µM (highest dose often 58.2 µM), for inactives: at the top dose activity change, negative = inhibition, actives largely listed as inhibitors; 360,000 compounds, 0.2% hits; Plasmodium falciparum AMA1 (3D7) - RON2 peptide interaction; AlphaScreen AMA1-biotinylated RON2 peptide binding;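 also: potency is read from the fitted curve at half-maximal effect; 0% = vehicle wells and -100% = peptide control; nearly all actives have a fitted effect of over 45% in size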
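AMA1 (3D7) with his tag at 25 nM final met compounds first, then biotinylated RON2 peptide at 25 nM; detection used donor plus acceptor beads, 10 µg/mL apiece, read by AlphaScreen after 30 min at room temperature.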
Shiga toxin inh: A qHTS for Small Molecule Inhibitors of Shiga Toxin; 290,000 compounds, 9.2% hits; inhibition, % at 38.7 µM; Vero cells, Shiga toxin protein synthesis inhibition reporter; in the data active = inhibition mostly above about 28%, no sharp cut-off; inactive = mostly below about 43%; also: 0% is about no effect
An asterisk follows results filed as active; ? = inconclusive; . = not tested or not shown; [ ] = another dose, or the depositor's remark. Sampled rows, rich in hits. Any-hit rate of the full collection: about 19%. Unless noted, calls follow the shape of the dose curve; as a rule, active = well fitted curve in the direction sought with a large enough effect; inconclusive = small, poorly fitted or top-dose-only effect, or another doubt; inactive = no such curve, though single readings can be large; an effect the other way counts as inactive or inconclusive.

SMILES	CHX counter	SARS PLP yeast	Pf growth 48h	Pf growth 96h	AMA1-RON2 inh	Shiga toxin inh
O=C(CSc1ccc(-c2ccc(F)cc2)nn1)NCC1CCCO1 (centres undefined)	7	0%	17%	27%	-6%	5
COc1ccc(N2CCN(c3ccnc4cc(Cl)ccc34)CC2)cc1	0	-5%	?	7.4µM*	-18%	21
CCN(CC)S(=O)(=O)c1ccc(Cl)c(NC(=O)c2ccc(C#N)cc2)c1	-2	18%	-18%	-7%	-4%	-7
CCOC(=O)c1ccc(NC(=S)NC(=O)COc2ccccc2)cc1	55*	19%	9%	18%	38%	-3
Fc1ccc(COc2cccc3cccnc23)cc1	41*	-1%	1%	51%	17%	91*
N#Cc1ccc(C23CC4(C2)[C@H](CN(Cc2cccnc2)[C@@H]4c2ccccc2)C3c2ccccc2)cc1 (some centres undefined)	-3	-11%	4.1µM*	3.7µM*	-3%	7
CCCCC(=O)N1C(C)CCC1C (centres undefined)	.	.	.	.	-5%	.
Cc1coc2c1c(C)cc1oc(=O)c(CC(=O)NCCCCCC(=O)O)c(C)c12	-2	2%	2%	5%	4%	-5
O=C(COc1ccc(CO)cc1)Nc1ccc(F)cc1	16*	0%	49%	11%	2%	26
Cc1ccc2c(C)c(C(=O)N3CCN(C4CCS(=O)(=O)C4)CC3)oc2c1C (centres undefined)	18*	-1%	-14%	?	-6%	-13
O=C(OCC(=O)N1CCC(Cc2ccccc2)CC1)c1ccccc1	55*	2%	110%	57%	-3%	79*
O=C1C=C(c2ccc(O)cc2)C[C@@H](c2ccc(Cl)cc2)C1	.	2%	3.7µM*	2.3µM*	-2%	.
Cc1ccc(CCNC(=O)CNC(=O)c2cccs2)cc1	5	-7%	23%	25%	-4%	21
O=C(O)c1ccc(COc2ccc(Cl)cc2)o1	24*	-4%	35%	0%	-1%	42
COc1ccc(NC(=S)NCCc2c(C)[nH]c3ccc(OC)cc23)cc1	-5	2%	?	-1%	-18%	-11
CC12CCC(=O)N1C(C(=O)OCC(=O)Nc1ccc(C(F)(F)F)cc1)CS2 (centres undefined)	.	24%	36%	7%	-7%	.
Cc1ccc(N=Nc2ccc3ccccc3c2O)cc1	44*	3%	94%	122%	2.8µM*	.
Cc1ccc2c(cnn2C(=O)CCC(=O)NC2CCCCC2)c1	-3	-2%	-13%	?	3%	-2
COc1ccc(NC(=O)/C(C#N)=C\c2ccc(-c3cccc(C(=O)O)c3C)o2)cc1	21*	-1%	?	?	-2%	35*
Cc1ccc(NC(=O)CC2Nc3ccccc3NC2=O)cc1Cl (centres undefined)	28*	0%	?	125%	9%	108*
Nc1cc(C(=O)OCC(=O)NNC(=O)c2cccs2)ccc1Cl	.	-2%	-7%	-19%	63%	.
CC(CC(=O)NC(C)c1ccc2c(c1)OCCO2)c1ccccc1 (centres undefined)	4	25%	4%	92%	-6%	6
COC(=O)CN(c1cc(Cl)ccc1OC)S(=O)(=O)c1ccc(C)cc1	1	1%	2.1µM*	-14%	-4%	3
Oc1ccc(C2NCc3ccccc3-n3cccc32)cc1Cl (centres undefined)	-1	-7%	0.66µM*	31%	-19%	-5
Cc1cc(C(=O)Nc2nc3c(C)cccc3s2)c(C)o1	19*	-4%	19%	45%	-4%	11
SMILES	CHX counter	SARS PLP yeast	Pf growth 48h	Pf growth 96h	AMA1-RON2 inh	Shiga toxin inh
c1ccc(N/N=C2\CCCc3ccccc32)nc1	18	7%	?	?	-25%	7
CC(=O)Nc1ccc(CN(C)c2c(C)nc3ccc(C(=O)NCCCn4ccnc4)cn23)cc1	.	.	.	.	-26%	.
CCOC(=O)C1CCN(Cc2cccc(OC)c2)CC1	-3	5%	.	9%	-22%	-9
CCN(Cc1ccccc1)c1ccc(/C=N/N=C(N)N)cc1	-4	3%	1.5µM*	1.7µM*	?	-17
CC1CC2C3CCC4=CC(=O)C=CC4(C)[C@@]3(Cl)C(O)CC2(C)C1(O)C(=O)CO (some centres undefined)	.	.	.	.	-5%	.
COc1ccc(CCn2nnc3ccccc3c2=O)cc1OC	.	.	.	.	0%	.
COc1ccccc1-c1cc(C(=O)NC2CCCC2)no1	16*	-1%	28%	228%	5%	71*
O=C(NC1CCCC1)c1cc(-c2ccccc2O)on1	34*	-1%	-26%	19%	3%	91*
CC(=O)c1ccc(N2CCN(C(=O)c3c(-c4ccccc4Cl)noc3C)CC2)cc1	-3	6%	?	34%	1%	9
O=C(CC1SC(=O)N(c2ccccc2)C1=O)Nc1ccc(Br)cc1 (centres undefined)	24*	-5%	-15%	38%	77%	51*
Cn1nc(NC(=O)CC23CC4CC(CC(C4)C2)C3)c2c(F)cccc21	-1	3%	?	?	13%	-1
Cc1ccc(/C=C/S(=O)(=O)NCCC(=O)NCc2ccccc2F)cc1	.	2%	.	.	-3%	.
C=CCN1C[C@@H](C)N(C(c2ccc(C(=O)N(CC)CC)cc2)c2cccc(OC)c2)C[C@@H]1C (some centres undefined)	.	.	1.7µM*	7%	21%	.
CC(C)(C)Cc1nc(-c2ccc(Cl)cc2)no1	16	-1%[6.58 µM]	.	37%	16%	-2
CC1=C(C(=O)OC2CCCCC2)C(c2ccc(N(C)C)cc2)NC(=O)N1 (centres undefined)	-2	-4%	4%	-5%	-9%	-7
